In ChEMBL document CHEMBL1961873, “Compounds: GSK PKIS; Assays: Nanosyn kinase panel” (2012) one finds inhibition data, which are given here for 9 molecules.

Assay [1] has as its target Sphingosine kinase 1 (Homo sapiens) (UniProt Q9NYA1). The note with it: at 1 µM.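 Note: mean SPHK1 inhibition value reported from the GSK PKIS kinase panel screen.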
For assay [2], the target named is T1, Sphingosine kinase 2 (Homo sapiens) (UniProt Q9NRA0).
T1 sequence (whole entry): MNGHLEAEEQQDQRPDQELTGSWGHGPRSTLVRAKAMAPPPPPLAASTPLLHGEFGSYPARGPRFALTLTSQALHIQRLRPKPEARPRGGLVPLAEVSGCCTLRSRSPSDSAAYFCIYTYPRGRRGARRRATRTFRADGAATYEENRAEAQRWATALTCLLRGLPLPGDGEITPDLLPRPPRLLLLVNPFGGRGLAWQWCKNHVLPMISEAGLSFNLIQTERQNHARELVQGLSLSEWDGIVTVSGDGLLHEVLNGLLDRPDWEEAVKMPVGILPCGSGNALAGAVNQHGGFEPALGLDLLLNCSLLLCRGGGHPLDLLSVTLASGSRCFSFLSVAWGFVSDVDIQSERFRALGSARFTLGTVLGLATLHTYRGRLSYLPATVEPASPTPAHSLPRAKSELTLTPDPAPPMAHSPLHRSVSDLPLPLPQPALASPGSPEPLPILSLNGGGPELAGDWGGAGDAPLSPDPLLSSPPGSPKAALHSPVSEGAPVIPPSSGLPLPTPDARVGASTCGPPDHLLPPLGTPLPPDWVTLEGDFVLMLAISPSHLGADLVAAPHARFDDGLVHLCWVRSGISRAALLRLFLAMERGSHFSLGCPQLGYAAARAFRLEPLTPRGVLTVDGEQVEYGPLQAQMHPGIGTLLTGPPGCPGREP
The note with it: at 0.1 µM.

The target in assay [3] is T1, Sphingosine kinase 2 (Homo sapiens). Conditions: at 1 µM.
Assay [4] concerns the target Casein kinase II subunit alpha (Homo sapiens) (UniProt P68400). Conditions: at 0.1 µM.
The target is the same in assay [5]. Conditions: at 1 µM.
In assay [6] the target is T2, Inhibitor of nuclear factor kappa-B kinase subunit alpha (Homo sapiens) (UniProt O15111).
T2 sequence (whole entry): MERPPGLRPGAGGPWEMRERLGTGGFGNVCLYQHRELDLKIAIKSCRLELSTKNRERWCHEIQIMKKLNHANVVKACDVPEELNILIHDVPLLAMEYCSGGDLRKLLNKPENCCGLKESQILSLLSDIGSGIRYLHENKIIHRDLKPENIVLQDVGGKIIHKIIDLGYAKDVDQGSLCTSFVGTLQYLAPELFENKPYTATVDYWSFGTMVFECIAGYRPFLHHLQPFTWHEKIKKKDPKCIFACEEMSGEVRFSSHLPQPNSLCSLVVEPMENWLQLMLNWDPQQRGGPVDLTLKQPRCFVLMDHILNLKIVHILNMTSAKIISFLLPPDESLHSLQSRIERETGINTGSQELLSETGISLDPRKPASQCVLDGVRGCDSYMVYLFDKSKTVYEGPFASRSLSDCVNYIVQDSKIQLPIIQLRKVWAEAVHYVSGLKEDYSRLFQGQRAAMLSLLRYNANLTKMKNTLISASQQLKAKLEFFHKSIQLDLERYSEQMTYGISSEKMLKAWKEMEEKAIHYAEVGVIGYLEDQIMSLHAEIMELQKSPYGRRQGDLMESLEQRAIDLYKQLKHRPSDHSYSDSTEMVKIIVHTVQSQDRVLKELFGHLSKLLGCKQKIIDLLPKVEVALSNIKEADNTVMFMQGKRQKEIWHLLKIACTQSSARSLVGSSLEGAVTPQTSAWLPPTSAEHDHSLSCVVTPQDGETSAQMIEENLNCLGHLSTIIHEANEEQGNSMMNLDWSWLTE
The note with it: at 0.1 µM.

Assay [7] concerns the target T2, Inhibitor of nuclear factor kappa-B kinase subunit alpha (Homo sapiens). The note with it: at 1 µM.
Assay [8] addresses T3, Inhibitor of nuclear factor kappa-B kinase subunit beta (Homo sapiens) (UniProt O14920).
T3 sequence (whole entry): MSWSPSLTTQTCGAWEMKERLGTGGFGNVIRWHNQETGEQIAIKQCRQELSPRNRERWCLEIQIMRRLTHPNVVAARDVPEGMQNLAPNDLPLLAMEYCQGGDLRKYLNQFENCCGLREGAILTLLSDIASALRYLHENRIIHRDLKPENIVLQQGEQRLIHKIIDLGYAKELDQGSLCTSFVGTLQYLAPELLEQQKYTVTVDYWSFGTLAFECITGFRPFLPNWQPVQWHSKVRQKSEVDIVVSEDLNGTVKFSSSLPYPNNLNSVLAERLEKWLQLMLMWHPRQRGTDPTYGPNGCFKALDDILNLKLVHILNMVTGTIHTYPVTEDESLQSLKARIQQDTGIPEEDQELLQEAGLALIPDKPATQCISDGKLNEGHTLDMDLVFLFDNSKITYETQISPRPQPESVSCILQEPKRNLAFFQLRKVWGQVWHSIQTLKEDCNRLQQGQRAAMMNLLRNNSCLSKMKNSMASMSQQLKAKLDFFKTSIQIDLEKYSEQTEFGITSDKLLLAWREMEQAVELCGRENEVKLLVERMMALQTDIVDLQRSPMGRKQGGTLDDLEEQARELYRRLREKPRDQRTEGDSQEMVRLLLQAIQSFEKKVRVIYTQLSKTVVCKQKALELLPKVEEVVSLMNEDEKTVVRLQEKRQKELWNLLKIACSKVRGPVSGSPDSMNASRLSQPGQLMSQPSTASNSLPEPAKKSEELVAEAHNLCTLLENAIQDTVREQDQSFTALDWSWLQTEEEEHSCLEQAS
Conditions: at 0.1 µM.

Assay [9] addresses T3, Inhibitor of nuclear factor kappa-B kinase subunit beta (Homo sapiens). Conditions: at 1 µM.
The target of assay [10] is T4, Inhibitor of nuclear factor kappa-B kinase subunit epsilon (Homo sapiens) (UniProt Q14164).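 Note: mean inhibition of IKKε reported, from the GSK PKIS dataset.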
T4 sequence (whole entry): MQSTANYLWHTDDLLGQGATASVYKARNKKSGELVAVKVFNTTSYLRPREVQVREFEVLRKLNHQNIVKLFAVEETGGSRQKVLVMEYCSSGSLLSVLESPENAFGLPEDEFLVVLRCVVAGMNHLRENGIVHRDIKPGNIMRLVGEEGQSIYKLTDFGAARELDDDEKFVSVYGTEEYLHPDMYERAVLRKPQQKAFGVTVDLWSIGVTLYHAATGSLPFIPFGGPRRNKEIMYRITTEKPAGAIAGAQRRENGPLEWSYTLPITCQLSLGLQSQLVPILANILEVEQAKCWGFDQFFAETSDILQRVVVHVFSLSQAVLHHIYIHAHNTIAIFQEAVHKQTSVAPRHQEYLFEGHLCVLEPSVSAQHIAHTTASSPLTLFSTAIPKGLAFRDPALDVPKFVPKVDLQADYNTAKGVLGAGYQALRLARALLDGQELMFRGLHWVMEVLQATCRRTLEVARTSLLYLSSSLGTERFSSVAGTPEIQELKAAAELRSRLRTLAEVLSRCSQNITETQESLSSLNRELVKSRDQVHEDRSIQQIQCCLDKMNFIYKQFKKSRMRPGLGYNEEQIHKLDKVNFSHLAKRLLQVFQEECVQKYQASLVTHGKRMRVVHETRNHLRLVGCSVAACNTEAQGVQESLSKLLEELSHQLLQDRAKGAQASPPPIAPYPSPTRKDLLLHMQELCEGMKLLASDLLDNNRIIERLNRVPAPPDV
The note with it: at 0.1 µM.

Chain of Casein kinase II subunit alpha (Homo sapiens) (P68400 whole entry, looked up): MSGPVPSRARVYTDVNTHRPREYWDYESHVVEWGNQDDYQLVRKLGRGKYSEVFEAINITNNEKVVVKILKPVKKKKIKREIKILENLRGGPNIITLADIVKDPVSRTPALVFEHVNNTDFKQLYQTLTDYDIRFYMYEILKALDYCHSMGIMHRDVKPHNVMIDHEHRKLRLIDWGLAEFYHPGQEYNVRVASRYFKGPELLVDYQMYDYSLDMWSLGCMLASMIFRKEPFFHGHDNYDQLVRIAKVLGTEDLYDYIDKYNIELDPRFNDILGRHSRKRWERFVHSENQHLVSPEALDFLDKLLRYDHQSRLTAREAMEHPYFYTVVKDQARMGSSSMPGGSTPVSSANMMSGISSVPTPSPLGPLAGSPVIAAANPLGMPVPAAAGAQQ
Chain of Sphingosine kinase 1 (Homo sapiens) (Q9NYA1 whole entry): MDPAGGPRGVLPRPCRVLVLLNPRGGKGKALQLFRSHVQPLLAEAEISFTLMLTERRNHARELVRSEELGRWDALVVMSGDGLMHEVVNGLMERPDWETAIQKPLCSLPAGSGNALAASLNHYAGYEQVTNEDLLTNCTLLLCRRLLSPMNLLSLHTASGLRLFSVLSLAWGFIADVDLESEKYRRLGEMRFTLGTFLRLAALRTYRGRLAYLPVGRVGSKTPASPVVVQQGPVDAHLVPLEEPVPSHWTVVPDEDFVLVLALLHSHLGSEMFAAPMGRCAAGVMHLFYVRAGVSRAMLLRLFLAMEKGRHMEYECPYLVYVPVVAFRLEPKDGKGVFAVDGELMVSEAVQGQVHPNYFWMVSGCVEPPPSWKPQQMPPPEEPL

As for `CCn1c(-c2nonc2N)nc2cnc(Oc3cccc(NC(=O)c4ccc(OCCN5CCOCC5)cc4)c3)cc21`, the inhibition in assay [1] is -0.28%; in assay [2], 0.73%; in assay [3] it was -0.35%; in assay [4], 2.94%; in [5], 5.71%; in assay [6], 11%. The inhibition came out at 10.1% in [7], 5.72% in assay [8], 2.67% in [9] and 7.92% in [10].
Turning to `CCn1c(-c2nonc2N)nc2c(C#CC(C)(C)O)nc(OC[C@@H](N)c3ccccc3)cc21`, the inhibition was 2.57% in assay [1]; -1.25% in assay [2]; -2.35% in assay [3]; 0.95% in [4]; 1.36% in assay [5]; 4.77% in assay [6]. For the same molecule, the inhibition in assay [7] was 2.26%; in assay [8], -2.58%; in [9] it was -1.93%; in [10], 0.47%.
For `N#Cc1c(NC(=O)c2cccc3ccccc23)sc2c1CCCC2`, the inhibition in assay [1] was -0.69%; in assay [2], 1.73%; in assay [3] it was 0.03%; in assay [4] it was 1.53%; in assay [5], -0.03%; in assay [6], 5.48%. For the same molecule, the inhibition in assay [7] was 6.29%; in [8], 3.31%; in assay [9] it was 2.19%; in assay [10] it was 4.91%.
As to `CCN1CCC(CC(=O)Nc2n[nH]c3nc(-c4cccs4)c(Br)cc23)CC1`, the inhibition in [1] is 1.53%; in assay [2] it was -0.06%; in assay [3], -0.11%; in [4], 1.1%; in [5] it was 4.38%; in assay [6] it was 4.35%. Moreover, the inhibition in assay [7] is 5.49%; in assay [8] it was -1.36%; in assay [9], -2.71%; in assay [10], -5.79%.
Consider `c1cnn2ncc(-c3ccnc(Nc4ccc5c(c4)OCCO5)n3)c2c1`, for which the inhibition is -1.74% in [1]; 2.07% in assay [2]; 0.2% in [3]; 13.2% in assay [4]; 47.5% in assay [5]; 14.7% in assay [6]. Moreover, the inhibition in assay [7] came out at 60.5%; in assay [8] it was 8.92%; in assay [9], 30%; in assay [10] it was 6.75%.
Regarding `O=C1NC(=O)C(c2ccc(Cl)cc2)=C1Nc1ccc(Cl)c(C(=O)O)c1`, the inhibition in assay [1] was -0.08%; in [2] it was 2.29%; in [3] it was 0.32%; in assay [4], -0.4%; in assay [5], -2.48%; in assay [6], 11.5%. In addition, the inhibition in [7] is 4.5%; in assay [8], 0.8%; in assay [9], -1.44%; in assay [10] it was -4.08%.
For the molecule `CS(=O)(=O)CCN(CC#N)Cc1ccc(-c2ccc3ncnc(Nc4ccc(OCc5cccc(F)c5)c(Cl)c4)c3c2)o1`, the inhibition in assay [1] is -0.02%; in [2] it was -0.3%; in assay [3], -0.75%; in [4] it was 5.37%; in assay [5], 1.72%; in assay [6], 4.16%. Also, the inhibition was determined as 2.09% in assay [7], 3.6% in [8], 3.73% in [9] and 1.37% in assay [10].
As for `COC(=O)Nc1nc2cc(Oc3ccc(NC(=O)Nc4cccc(C(=O)O)c4)cc3)ccc2[nH]1`, the inhibition is -2.52% in assay [1]; 0.52% in assay [2]; -0.25% in assay [3]; 1.52% in assay [4]; 8.32% in [5]; 5.47% in [6]. For the same molecule, the inhibition in assay [7] was -3.86%; in assay [8], 1.26%; in [9] it was 2.79%; in [10], 3.11%.
On to `CCn1c(-c2nonc2N)nc2cncc(C(=O)N3CC[C@H](N)C3)c21`, for which the inhibition is -5.44% in assay [1]; 0.23% in assay [2]; -0.8% in assay [3]; 3.78% in assay [4]; 3.7% in [5]; 14% in assay [6]. The inhibition came out at 18.8% in assay [7], 7.24% in assay [8], 5.79% in [9] and 13.8% in assay [10].
